# High-throughput results from PubChem BioAssay.
# Rows were chosen to be rich in hits. Some 12% of all compounds tested hit in one or more screens of this group.
# PLK1 PBD block – qHTS for Inhibitors of PLK1-PDB (polo-like kinase 1 - polo-box domain): Primary Screen. actives 2.8% (n = 360,000). Potency, µM, usual class: inhibitors. Plk1 PBD binding of FITC phosphopeptide, fluorescence polarization; also: series mostly up to about 57 µM; nearly all actives have a fitted effect of over 65% in size
# BAZ2B block – qHTS Assay for Inhibitors of BAZ2B; actives 4.4% (n = 360,000); Potency, µM (series often up to 114 µM), hits mostly inhibitors; Bromodomain adjacent to zinc finger domain protein 2B (Homo sapiens), Q9UIF8; AID 504333, 2011; AlphaScreen BAZ2B-H3K14Ac peptide displacement; also: nearly all actives have a fitted effect of over 60% in size
#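 Complex of BAZ2B and biotin-H3K14Ac (50 nM apiece) forms over 30 min at RT, then faces library compounds up to 110 uM for another 30 min; AlphaScreen beads added, 20 min dark incubation, luminescence read.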
# G9a inh – qHTS Assay for Inhibitors of Histone Lysine Methyltransferase G9a. Histone-lysine N-methyltransferase EHMT2 (Homo sapiens), Q96KQ7. G9a H3K9 monomethylation, AlphaScreen, 2 h. actives 8.8% (n = 350,000). Potency, µM (series often up to 102 µM), usual class: inhibitors; also: nearly all actives have a fitted effect of over 75% in size
# Target sequence (Q96KQ7 913-1193 limits assumed): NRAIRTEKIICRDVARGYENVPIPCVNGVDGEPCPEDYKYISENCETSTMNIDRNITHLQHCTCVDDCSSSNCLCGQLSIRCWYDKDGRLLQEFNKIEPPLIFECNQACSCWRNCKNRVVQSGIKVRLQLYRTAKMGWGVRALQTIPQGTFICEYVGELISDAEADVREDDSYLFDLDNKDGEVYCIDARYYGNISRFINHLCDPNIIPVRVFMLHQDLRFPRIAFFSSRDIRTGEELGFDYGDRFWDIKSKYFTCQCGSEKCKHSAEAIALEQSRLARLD
#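 Using a bead-based AlphaScreen, monomethylated H3K9 product from 2 h room-temperature reactions (G9a 20 nM, peptide 500 nM, SAM 20 uM) was detected with 0.5 ug/mL rabbit anti-H3K9me1 antibody.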
# Sfp PPTase inh – qHTS Assay for Inhibitors of Bacillus subtilis Sfp phosphopantetheinyl transferase (PPTase); actives 3.5% (n = 310,000); Biochemical Sfp PPTase activity, qHTS; Potency, µM, actives largely listed as inhibitors; AID 1490, 2009; 4'-phosphopantetheinyl transferase ffp (Bacillus subtilis), Q9F4F7;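 also: the enzyme is Sfp with the accession as filed and its product quenches rhodamine fluorescence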
#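 Fluorescence-quenching assay: 15 nM Sfp-PPTase preincubated 15 min at room temperature with compound, then 5 uM rhodamine-CoA and 12.5 uM BHQ-2-labelled YbbR peptide added. Fluorescence (ex 525/em 598 nm) read at start and after 30 min; difference gives rate.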
# JMJD2A Tudor inh – qHTS Assay for Inhibitors of JMJD2A-Tudor Domain; Lysine-specific demethylase 4A (Homo sapiens), O75164; Potency, µM (series often up to 114 µM), most hits filed as inhibitors; AlphaScreen JMJD2A-Tudor / H3K4me3 peptide binding; actives 4.4% (n = 390,000); also: nearly all actives have a fitted effect of over 50% in size
# HP1b binding inh – HTS for Inhibitors of HP1-beta Chromodomain Interactions with Methylated Histone Tails | Chromobox protein homolog 1 (Homo sapiens), P83916 | AlphaScreen HP1-beta / biotin-H3K9me3 peptide binding | Potency, µM (highest dose often 114 µM), most hits filed as inhibitors | actives 0.56% (n = 390,000); also: nearly all actives have a fitted effect of over 70% in size
# Target sequence (P83916 whole entry, looked up): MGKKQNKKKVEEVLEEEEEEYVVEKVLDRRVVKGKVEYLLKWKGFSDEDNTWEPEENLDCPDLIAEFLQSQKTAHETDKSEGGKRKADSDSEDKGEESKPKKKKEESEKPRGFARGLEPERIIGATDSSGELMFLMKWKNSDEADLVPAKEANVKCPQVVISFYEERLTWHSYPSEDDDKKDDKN
#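 HP1-beta protein (50 nM final) preincubated 30 min at room temperature with biotinylated H3(1-18)K9me3 peptide (50 nM) in PBS pH 7.4, 0.01% Tween-20, then compound added for 30 min. AlphaScreen streptavidin donor/nickel chelate acceptor beads (10 ug/mL final), 30 min dark, luminescence read.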
# A number is an active result; i = inactive; ? = inconclusive; nt = no result given; [ ] = another dose, or the depositor's remark. Calls follow the shape of the dose curve; as a rule, active = well fitted curve in the direction sought with a large enough effect; inconclusive = small, poorly fitted or top-dose-only effect, or another doubt; inactive = no such curve, though single readings can be large; an effect the other way counts as inactive or inconclusive.
SMILES,PLK1 PBD block,BAZ2B block,G9a inh,Sfp PPTase inh,JMJD2A Tudor inh,HP1b binding inh
CCN(CC)S(=O)(=O)c1nnc(NC(=O)COc2ccc(C)cc2)s1,nt,?,i,nt,i,i
C=CCn1cccc(C(=O)Nc2ccc(C)cc2)c1=O,i,i,i,i,i,i
COc1ccccc1Nc1cc2ccccc2c(=O)[nH]1,nt,nt,nt,nt,79µM,nt
C/C(N)=C(/C#N)C(=O)CSc1nc2ccc(C)cc2[nH]1,i,i,15.8µM,i,i,i
Cc1cc(Cl)c2oc(C(=O)N(C)CCc3cnn(C)c3)c(C)c2c1,23.8µM,i,i,i,?,i
CCN1CCc2c(sc(N)c2C#N)C1,i,i,i[12.7 µM],i,i[11.4 µM],i
COc1ccc(C2C3=C(CCCC3=O)Nc3ccc4ncccc4c32)cc1OC (stereo not given),i,i,50.1µM,i,i,i
O=C(Nc1ccccc1Cl)c1ccc2nc(N3CCOCC3)sc2c1,i,i,nt,i,i,i
O=c1cc(Br)c(O)c(Br)cc1Br,21µM,nt,nt,nt,22µM,?
C=CCc1cc(Cl)ccc1OCCN1CC(C)OC(C)C1 (stereo not given),i,?,4.47µM,i,2.24µM,?
O=C(CNC(=O)c1ccc(Cl)cc1)Nc1ccc(S(=O)(=O)Nc2ncccn2)cc1,i,?,22.4µM,i,i,i
O=C1C=CC2(C=C1)O[C@H](Cc1ccccc1)[C@@H](Cc1ccccc1)O2,9.5µM,nt,nt,nt,i,i
Cc1cc(NC(=O)CCCn2cnc([N+](=O)[O-])n2)no1,11.9µM,i,i,i,i[11.4 µM],i
CCn1c(SCC(=O)c2ccccc2)nnc1-c1cccc(Cl)c1,nt,i,i,nt,i,i
Cc1cccc(NC(=O)c2cn(-c3ccccc3)nc2-c2ccccc2)c1C,nt,i,i,nt,i,i
CCS(=O)(=O)C1=NN2C(=N)/C(=C\c3ccc(OS(=O)(=O)c4ccccc4)c(OC)c3)C(=O)N=C2S1,nt,56.2µM,i[0.0925 µM],i,nt,nt
O=C(CN1C(=O)NC2(CCOc3ccccc32)C1=O)c1ccc[nH]1 (stereo not given),i,i,i[2.33 µM],nt,i,i
CC(=O)Nc1ccc(S(=O)(=O)N2CCN(C(=O)Cc3ccccc3)CC2)cc1,27µM,i,i,i,?,i
N#Cc1ccc(C(=O)NC2=NCCS2)cc1,i,?,39.8µM,i,i,i
O=C(COC(=O)c1cc(S(=O)(=O)N2CCOCC2)ccc1O)Nc1ccc2c(c1)OCO2,i,nt,nt,nt,i,i
CC(C)NC(=O)c1ccccc1NC(=O)C(C)Oc1ccccc1 (stereo not given),i,i,i,i,i,i
COc1ccc(C(=O)CC(=O)c2ccc(OC)cc2)cc1,i,i,i,i,i,i
CC[N+]1=C(C)C(C)(C)c2cc(C)ccc21,?,45µM,?,i,i[11.4 µM],i
COc1ccc(C[C@@H]2OC3(C=CC(=O)C=C3)O[C@H]2Cc2ccc(OC)cc2)cc1,?,nt,nt,nt,i,i
COc1ccc(C(=O)NCCn2cc(SCC(=O)Nc3cccc(C)c3)c3ccccc32)cc1,nt,50.1µM,i,nt,i,i
SMILES,PLK1 PBD block,BAZ2B block,G9a inh,Sfp PPTase inh,JMJD2A Tudor inh,HP1b binding inh
COc1ccc(NS(=O)(=O)c2ccccc2)cc1NS(=O)(=O)c1ccccc1,nt,nt,nt,nt,i,nt
Cc1ccc(N=C(N(C)C)P(=O)(N(C)C)N(C)C)c(C)c1,i,i,i,i,i,i
Cc1ccc(NC(=O)c2cc(C(C)(C)C)nn2Cc2ccccc2)cc1,i,i,nt,i,i,i
Cc1cccc(C(=O)Nc2cccc(OCc3cc(=O)n4cc(C)sc4n3)c2)c1,nt,i,i,nt,i,i
CCOC(=O)c1ccc(NC(=O)CNNC(=O)COc2ccccc2C)cc1,i,nt,nt,nt,i,i
O=C(CSc1cccc[n+]1[O-])Nc1ccc2c(c1)OCO2,i,i,50.1µM,i,i,i
CCn1nc(C)cc1C(=O)Sc1ccc(Cl)cc1Cl,19µM,i,i,i,i,i
COc1ccc(-c2c(-c3ccc4c(c3)OCO4)c3ccccc3n2C)cc1,i,nt,nt,nt,?,i
Cc1ccccc1C(=O)NCCCn1ccnc1,i,i,i,i,i,i
O=C(CN1C(=O)COc2ccccc21)N(Cc1ccccc1)Cc1ccccn1,i,i,?,i,i,i
O=C(COc1cccnc1[N+](=O)[O-])c1ccc(Cl)s1,15µM,40µM,nt,2µM,40µM,?
COc1cc(OC)cc(C(=O)NCC(=O)OCC(=O)Nc2ncc(Cl)cc2Cl)c1,i,i,71µM,i,i,i
Fc1ccc(-c2ccc(CNCc3ccccn3)o2)cc1,i,50µM,40µM,i,50µM,i
CCOc1cc(/C=C2\CCCc3c2nc2ccccc2c3C(=O)O)ccc1OC,3µM,79µM,?,10µM,89µM,i
O=[N+]([O-])c1ccccc1S(=O)(=O)Nc1ccc(S(=O)(=O)Nc2nccs2)cc1,27µM,i,45µM,i,i,i
O=C(CSc1ccccn1)N1CCCC(Nc2ccccc2)C1 (stereo not given),?,i,nt,i,i,i
CC(C)=NNc1nc2c(c(=O)n(C)c(=O)n2C)n1C,i,?,nt,22µM,i,i
CC(=O)N1c2ccccc2C(=O)C1N1CCN(c2ccc(Cl)cc2)CC1 (stereo not given),nt,i,i,nt,i,i
CC(C)(C)c1ccc(OCC(=O)N2CCN(c3ncccn3)CC2)cc1,i,i,i,i,i,i
Cc1cccc(C(=O)Nc2cccc(NC(=O)c3ccccc3)c2)c1,i,?,nt,i,i,i
COc1ccc(/C=N/NC(=O)COc2cccc3ccccc23)c(C(=O)O)c1OC,i,?,14.1µM,i,i,i
O=c1c(-c2c(O)cc(O)c3c(=O)cc(-c4ccc(O)cc4)oc23)c(-c2ccc(O)cc2)oc2cc(O)cc(O)c12,?,28µM,?,?,50µM,i
O=[N+]([O-])c1ccccc1C=NNC(=S)NN=Cc1ccccc1[N+](=O)[O-],i,nt,nt,nt,?,i
COc1ccc(CCNC2=C(Cl)C(=O)N(CCc3ccccc3)C2=O)cc1OC,i,i,i,i,i,i
